For 8 compounds, Percent Effect results are on record in ChEMBL document CHEMBL3988442, “University of Dundee, Small-Polar-MMV Screening Library” (2021).

Parameters in all cases: scale not given: direction of the effect not stated beside the values
For assay [1], the target named is Protein translocase subunit SecA (Escherichia coli (strain K12)) (UniProt P10408). The assay can be described thus: Assay to Identify E. coli SecA ATPase Inhibitors. The settings on record: 30 µM. Format: functional.
Assay [2] has as its target T1, Ubiquitin-activating enzyme e1, putative (Leishmania donovani (strain BPK282A1)) (UniProt E9BSI1).
T1 sequence (whole entry): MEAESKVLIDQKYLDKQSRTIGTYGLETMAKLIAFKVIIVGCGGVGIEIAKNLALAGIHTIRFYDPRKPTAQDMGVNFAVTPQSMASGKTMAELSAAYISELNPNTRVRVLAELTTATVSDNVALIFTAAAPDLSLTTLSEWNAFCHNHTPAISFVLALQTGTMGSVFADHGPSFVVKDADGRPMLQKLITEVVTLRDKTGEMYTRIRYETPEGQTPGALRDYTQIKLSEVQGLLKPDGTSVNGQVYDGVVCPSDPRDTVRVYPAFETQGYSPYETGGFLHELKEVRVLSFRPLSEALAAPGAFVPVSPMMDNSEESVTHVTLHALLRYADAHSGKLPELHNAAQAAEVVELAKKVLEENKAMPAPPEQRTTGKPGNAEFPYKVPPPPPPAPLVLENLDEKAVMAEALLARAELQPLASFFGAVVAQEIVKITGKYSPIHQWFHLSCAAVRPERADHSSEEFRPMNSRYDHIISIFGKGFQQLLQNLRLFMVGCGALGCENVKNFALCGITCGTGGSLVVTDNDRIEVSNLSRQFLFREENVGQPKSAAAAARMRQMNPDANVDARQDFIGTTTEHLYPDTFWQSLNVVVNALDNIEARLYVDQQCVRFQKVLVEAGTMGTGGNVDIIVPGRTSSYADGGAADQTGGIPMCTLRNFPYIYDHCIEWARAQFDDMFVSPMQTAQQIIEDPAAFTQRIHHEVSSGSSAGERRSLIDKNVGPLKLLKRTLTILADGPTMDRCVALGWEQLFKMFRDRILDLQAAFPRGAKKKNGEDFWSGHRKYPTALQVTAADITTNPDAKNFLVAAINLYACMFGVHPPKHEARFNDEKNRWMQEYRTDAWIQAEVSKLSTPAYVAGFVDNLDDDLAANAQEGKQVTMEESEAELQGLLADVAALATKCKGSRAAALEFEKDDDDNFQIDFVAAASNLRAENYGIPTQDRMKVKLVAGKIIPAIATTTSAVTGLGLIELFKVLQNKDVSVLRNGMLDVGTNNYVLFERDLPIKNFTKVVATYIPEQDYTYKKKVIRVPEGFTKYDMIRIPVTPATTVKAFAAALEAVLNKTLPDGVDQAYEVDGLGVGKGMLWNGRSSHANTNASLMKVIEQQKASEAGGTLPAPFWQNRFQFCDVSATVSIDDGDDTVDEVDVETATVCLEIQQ
Description: Leishmania donovani Ubiquitin Activating Enzyme (LdE1). Format: functional. The settings on record: 30 µM.

Assay [3] deals with AMP-activated protein kinase, AMPK (Homo sapiens) (UniProt P54646+O43741+P54619+Q9UGJ0+Q9Y478+Q13131+Q9UGI9). The assay can be described thus: AMP-dependent Kinase enzyme assay. An in vitro enzyme assay that detects ADP turnover that is directly proportional to AMPK activity. This uses naive AMPK that is activated during the assay with MK-8722. The settings on record: 30 µM. Format: functional.

Assay [4] has as its target Sialic acid-binding Ig-like lectin 9 (Homo sapiens) (UniProt Q9Y336). Description: Hs-Siglec9 ALPHAscreen SOP 20170721. The settings on record: 10 µM. (In general: In Alpha technology, singlet oxygen from a donor bead excites a nearby acceptor bead.)
Assay [5] concerns Trypanosoma cruzi. Description: Trypanosoma cruzi phosphomannomutase and mannose-1-phosphate guanylyltransferase assay. Format: functional. The settings on record: 10 µM.
Assay [6] concerns the target T2, Arginase-2, mitochondrial (Homo sapiens) (UniProt P78540).
T2 sequence (whole entry): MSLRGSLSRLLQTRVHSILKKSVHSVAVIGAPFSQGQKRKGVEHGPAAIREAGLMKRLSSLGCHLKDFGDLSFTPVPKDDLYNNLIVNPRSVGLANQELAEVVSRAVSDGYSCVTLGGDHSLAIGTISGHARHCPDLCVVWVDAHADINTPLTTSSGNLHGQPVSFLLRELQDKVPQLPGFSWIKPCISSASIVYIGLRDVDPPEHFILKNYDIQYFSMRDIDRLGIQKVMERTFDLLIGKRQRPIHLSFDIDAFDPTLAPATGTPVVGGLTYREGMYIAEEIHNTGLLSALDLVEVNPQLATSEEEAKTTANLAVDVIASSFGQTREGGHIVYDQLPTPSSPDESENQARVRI
The assay can be described thus: in vitro enzyme assay to detect the production of urea directly proportional to the activity of Arginase II. Further: in the data most compounds retested in dose-response had high values. Type of assay: functional. The settings on record: 33.3 µM.

The target in assay [7] is T3, Proteasome subunit beta (Trypanosoma cruzi) (UniProt O96673).
T3 sequence (whole entry): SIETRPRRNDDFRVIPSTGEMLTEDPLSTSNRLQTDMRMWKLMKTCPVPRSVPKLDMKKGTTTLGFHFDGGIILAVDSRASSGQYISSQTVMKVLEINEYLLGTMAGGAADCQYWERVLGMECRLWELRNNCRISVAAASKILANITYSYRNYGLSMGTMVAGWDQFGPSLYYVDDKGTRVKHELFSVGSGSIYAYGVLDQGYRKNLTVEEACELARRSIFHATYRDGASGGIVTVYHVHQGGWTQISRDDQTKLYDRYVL
Description: Trypanosoma cruzi proteasome chymotrypsin-like activity (TcProtChymo) assay. Further: in the data most compounds retested in dose-response had high values. The settings on record: 9.37 µM. Format: functional.

For assay [8], the species on record is Homo sapiens. The assay can be described thus: To identify inhibition of the IFN signalling (Jak-Stat) pathway via expression of an eGFP reporter gene under the control of an IFN-stimulated response element (ISRE) containing MxA promoter. The settings on record: 30 µM. Format: functional. Background: A reporter such as luciferase makes a cellular process visible.

The target in assay [9] is T4, Tyrosyl-tRNA synthetase, putative (Trypanosoma cruzi (strain CL Brener)) (UniProt Q4DSP6).
T4 sequence (whole entry): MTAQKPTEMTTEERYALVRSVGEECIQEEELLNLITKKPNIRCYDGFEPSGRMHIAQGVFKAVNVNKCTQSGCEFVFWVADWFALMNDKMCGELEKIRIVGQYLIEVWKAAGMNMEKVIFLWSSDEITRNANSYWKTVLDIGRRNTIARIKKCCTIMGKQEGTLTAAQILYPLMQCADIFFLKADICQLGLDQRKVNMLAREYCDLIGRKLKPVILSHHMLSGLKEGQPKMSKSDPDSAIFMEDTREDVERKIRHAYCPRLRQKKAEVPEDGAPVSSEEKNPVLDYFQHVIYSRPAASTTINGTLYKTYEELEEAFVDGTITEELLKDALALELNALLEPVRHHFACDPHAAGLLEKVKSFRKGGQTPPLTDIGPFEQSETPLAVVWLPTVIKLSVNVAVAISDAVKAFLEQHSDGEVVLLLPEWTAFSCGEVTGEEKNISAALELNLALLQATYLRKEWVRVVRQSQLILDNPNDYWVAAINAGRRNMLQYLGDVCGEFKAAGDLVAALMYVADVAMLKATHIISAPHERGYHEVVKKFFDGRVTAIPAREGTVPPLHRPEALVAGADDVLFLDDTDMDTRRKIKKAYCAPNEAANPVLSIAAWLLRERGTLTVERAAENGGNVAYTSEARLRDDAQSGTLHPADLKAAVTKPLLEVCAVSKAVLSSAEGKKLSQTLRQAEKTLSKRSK
The assay can be described thus: Trypanosoma cruzi tyrosyl tRNA synthetase (TcYRS) _High Tyrosine SOP. Further: in the data most compounds retested in dose-response had high values. Format: functional. The settings on record: 30 µM.

Assay [10] has as its target T4, Tyrosyl-tRNA synthetase, putative (Trypanosoma cruzi (strain CL Brener)). The assay can be described thus: Trypanosoma cruzi tyrosyl tRNA synthetase (TcYRS) SOP. Format: functional. The settings on record: 30 µM.
In assay [11] the target is Chromo domain-containing protein 1 (Saccharomyces cerevisiae (strain ATCC 204508 / S288c) (Baker's yeast)) (UniProt P32657). Description: ScCHD-1 Enzyme Inhibition Assay. Further: in the data most compounds retested in dose-response had high values. Format: functional. The settings on record: 30 µM.

For some of these results: Results with a measured potency or affinity are listed apart.

Chromo domain-containing protein 1 (Saccharomyces cerevisiae (strain ATCC 204508 / S288c) (Baker's yeast)), sequence (P32657 whole entry, the tested form may be a part): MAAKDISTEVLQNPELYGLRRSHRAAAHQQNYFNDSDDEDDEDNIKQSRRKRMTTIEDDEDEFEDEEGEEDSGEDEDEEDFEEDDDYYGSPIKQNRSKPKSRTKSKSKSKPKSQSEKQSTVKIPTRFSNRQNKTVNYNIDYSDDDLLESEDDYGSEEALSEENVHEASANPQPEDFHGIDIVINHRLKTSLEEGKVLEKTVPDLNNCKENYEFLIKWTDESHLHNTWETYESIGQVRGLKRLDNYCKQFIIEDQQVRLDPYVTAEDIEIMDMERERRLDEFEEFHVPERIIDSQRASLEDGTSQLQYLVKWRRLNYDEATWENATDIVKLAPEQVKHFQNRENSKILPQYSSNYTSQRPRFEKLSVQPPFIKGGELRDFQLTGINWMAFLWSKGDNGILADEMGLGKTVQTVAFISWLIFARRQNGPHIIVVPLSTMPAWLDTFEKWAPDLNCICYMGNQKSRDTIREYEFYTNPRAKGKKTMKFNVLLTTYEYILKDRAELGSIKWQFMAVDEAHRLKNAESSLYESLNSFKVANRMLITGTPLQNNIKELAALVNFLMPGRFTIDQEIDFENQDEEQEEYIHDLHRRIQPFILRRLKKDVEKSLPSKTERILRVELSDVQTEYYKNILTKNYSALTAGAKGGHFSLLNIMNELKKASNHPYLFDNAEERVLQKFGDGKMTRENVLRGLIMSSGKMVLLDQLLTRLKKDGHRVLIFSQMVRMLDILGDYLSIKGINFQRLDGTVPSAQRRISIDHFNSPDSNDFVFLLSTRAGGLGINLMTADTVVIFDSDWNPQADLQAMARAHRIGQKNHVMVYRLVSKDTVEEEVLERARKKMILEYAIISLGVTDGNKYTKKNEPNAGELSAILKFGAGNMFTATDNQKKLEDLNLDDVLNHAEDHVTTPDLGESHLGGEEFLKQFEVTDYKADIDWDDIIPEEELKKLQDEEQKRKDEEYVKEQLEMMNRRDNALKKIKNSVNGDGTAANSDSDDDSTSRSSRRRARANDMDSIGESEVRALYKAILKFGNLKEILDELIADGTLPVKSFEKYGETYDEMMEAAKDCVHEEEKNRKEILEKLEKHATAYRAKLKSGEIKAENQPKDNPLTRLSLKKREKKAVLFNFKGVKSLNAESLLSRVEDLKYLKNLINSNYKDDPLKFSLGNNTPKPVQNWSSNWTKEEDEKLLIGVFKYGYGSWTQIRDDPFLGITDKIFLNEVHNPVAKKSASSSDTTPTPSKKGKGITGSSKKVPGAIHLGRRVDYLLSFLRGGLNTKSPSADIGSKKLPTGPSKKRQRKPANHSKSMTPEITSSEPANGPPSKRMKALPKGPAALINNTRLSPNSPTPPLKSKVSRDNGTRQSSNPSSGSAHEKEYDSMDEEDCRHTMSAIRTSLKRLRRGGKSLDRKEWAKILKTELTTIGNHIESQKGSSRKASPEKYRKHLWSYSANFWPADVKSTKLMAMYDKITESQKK
Protein translocase subunit SecA (Escherichia coli (strain K12)), sequence (P10408 whole entry): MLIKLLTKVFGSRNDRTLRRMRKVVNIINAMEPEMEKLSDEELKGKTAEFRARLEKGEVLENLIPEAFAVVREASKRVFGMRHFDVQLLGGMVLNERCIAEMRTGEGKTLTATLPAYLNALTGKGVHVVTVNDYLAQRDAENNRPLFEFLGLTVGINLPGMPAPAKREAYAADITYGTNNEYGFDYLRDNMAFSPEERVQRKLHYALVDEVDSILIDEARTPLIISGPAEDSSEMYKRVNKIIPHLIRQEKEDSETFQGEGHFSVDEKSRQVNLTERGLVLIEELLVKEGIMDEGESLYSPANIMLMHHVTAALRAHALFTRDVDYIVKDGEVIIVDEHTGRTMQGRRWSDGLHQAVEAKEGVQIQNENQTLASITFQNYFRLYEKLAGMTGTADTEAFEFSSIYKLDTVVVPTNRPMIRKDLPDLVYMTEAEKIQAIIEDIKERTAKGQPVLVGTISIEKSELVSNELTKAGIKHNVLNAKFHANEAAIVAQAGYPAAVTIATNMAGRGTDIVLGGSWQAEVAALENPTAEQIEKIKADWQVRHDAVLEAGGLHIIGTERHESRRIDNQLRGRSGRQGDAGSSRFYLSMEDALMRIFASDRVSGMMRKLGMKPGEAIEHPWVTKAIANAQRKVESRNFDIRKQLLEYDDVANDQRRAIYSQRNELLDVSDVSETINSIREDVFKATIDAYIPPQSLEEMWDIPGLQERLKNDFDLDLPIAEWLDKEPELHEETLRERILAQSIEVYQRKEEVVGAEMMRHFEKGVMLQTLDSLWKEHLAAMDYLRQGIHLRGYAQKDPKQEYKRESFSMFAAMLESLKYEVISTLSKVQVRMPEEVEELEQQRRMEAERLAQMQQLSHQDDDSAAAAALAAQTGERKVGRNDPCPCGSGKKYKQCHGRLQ
Sialic acid-binding Ig-like lectin 9 (Homo sapiens), sequence (Q9Y336 whole entry): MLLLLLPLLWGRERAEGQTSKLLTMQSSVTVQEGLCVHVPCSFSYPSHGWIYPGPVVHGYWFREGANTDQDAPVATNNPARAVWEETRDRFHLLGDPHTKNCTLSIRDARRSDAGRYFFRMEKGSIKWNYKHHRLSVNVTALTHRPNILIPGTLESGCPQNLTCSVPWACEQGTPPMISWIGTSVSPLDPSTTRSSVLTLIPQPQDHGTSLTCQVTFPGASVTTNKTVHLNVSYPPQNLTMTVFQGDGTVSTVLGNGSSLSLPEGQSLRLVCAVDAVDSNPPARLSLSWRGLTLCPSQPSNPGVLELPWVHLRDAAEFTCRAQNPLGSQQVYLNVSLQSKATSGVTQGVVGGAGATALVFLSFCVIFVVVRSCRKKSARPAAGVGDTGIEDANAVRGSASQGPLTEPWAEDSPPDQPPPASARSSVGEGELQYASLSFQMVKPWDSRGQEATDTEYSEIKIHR

Take `Cc1cnnn1Cc1ncn2c1CN(Cc1cccs1)CCC2`: the Percent Effect in assay [1] was -5.14%; in assay [2] it was 2.7%; in [3] it was -2.96%; in [4] it was -6.54%; in assay [5], -5.18%; in assay [6], -0.955%. For the same compound, the Percent Effect in [7] is 15.3%; in [8], 14.8%; in [9] it was 2.16%; in assay [10], 5.13%; in [11], -3.69%.

Consider `CCN(Cc1ccco1)C(=O)c1cc(OC)c2c(c1)OCCO2`, for which the Percent Effect is -1.97% in assay [1]; -2.63% in assay [2]; 6.68% in assay [3]; 5.11% in [4]; -0.487% in assay [5]; 3.55% in [6]. The Percent Effect in assay [7] was 9.88%; in [8], -7.24%; in assay [9], 0%; in assay [10] it was 2.6%; in assay [11], -1.38%.

As to `CC(C)C(C(=O)N1CCN(c2ccncc2)CC1)n1cncn1` (stereo not drawn), the Percent Effect in [1] is -5.41%; in assay [2], 15.6%; in [3], -0.644%; in assay [4] it was 10.9%; in assay [5], 6.98%; in assay [6], -34.5%. In addition, the Percent Effect was 11.8% in assay [7]; 8.3% in assay [8]; 4.3% in [9]; 13.6% in [10]; -7.32% in assay [11].

Take `Cn1ccc(CN2CCC(Oc3ccccc3)CC2)cc1=O`: the Percent Effect was -4.18% in [1]; 18.2% in assay [2]; -0.911% in assay [3]; 1.02% in assay [4]; -1.69% in [5]; -0.356% in [6]. Besides, the Percent Effect in [7] was 4.05%; in assay [8] it was -2.92%; in assay [9], 11.7%; in assay [10], 24.4%; in assay [11] it was -10.1%.

`CCOCCCn1c(NC(=O)c2cnn(C)c2)nc2ccccc21`: the Percent Effect was -5.81% in assay [1]; 5.2% in [2]; 2.7% in assay [3]; 15% in assay [4]; -1.69% in assay [5]; -1.07% in [6]. Besides, the Percent Effect is 2.37% in [7]; 11.1% in assay [8]; 6.8% in assay [9]; 14.6% in [10]; -2.58% in [11].

For the compound `Cc1csc(N2CCN(C(=O)CCn3cncn3)CC2)n1`, the Percent Effect in assay [1] is -2.99%; in [2], 17.7%; in assay [3], -7.64%; in assay [4], 11.1%; in assay [5], 0.472%; in [6], 4.18%. For the same compound, the Percent Effect in [7] was 6.31%; in assay [8], -0.236%; in [9] it was 8.37%; in [10], 21.5%; in assay [11] it was -6.07%.

For the compound `CSc1ccc(C(CNC(=O)C2CC2)N2CCc3sccc3C2)cc1` (stereo not drawn), the Percent Effect was -3.4% in assay [1]; 5.26% in assay [2]; 1.69% in [3]; -0.599% in assay [4]; 0.876% in assay [5]; -2.37% in assay [6]. In addition, the Percent Effect in [7] worked out at 16%; in assay [8], 9.34%; in assay [9], 8.51%; in [10], 15.6%; in assay [11] it was 4.76%.

With `Cc1ccccc1CS(=O)(=O)CC(=O)NC1CCCCNC1=O` (stereo not drawn), the Percent Effect was -5.33% in assay [1]; 18.2% in [2]; -2.46% in assay [3]; 11% in assay [4]; 4.87% in assay [5]; -4.98% in assay [6]. Also, the Percent Effect was 8.62% in assay [7]; 11% in assay [8]; 4.85% in assay [9]; 21.9% in [10]; -8.24% in assay [11].
